# Screens as filed in PubChem.
# GLP1R inv ag: qHTS of GLP-1 Receptor Inverse Agonists (Inhibition Mode); 1.6% of 410,000 active; HEK293 GLP-1R CRE-luciferase, luminescence, 24 h; GLP-1R form is constitutively active; Potency, µM (top dose mostly 38.3 µM), usual class: inhibitors; Glucagon-like peptide 1 receptor (Homo sapiens), P43220; AID 624417, 2012; also: nearly all actives have a fitted effect of over 55% in size
# Target sequence (P43220 whole entry, looked up): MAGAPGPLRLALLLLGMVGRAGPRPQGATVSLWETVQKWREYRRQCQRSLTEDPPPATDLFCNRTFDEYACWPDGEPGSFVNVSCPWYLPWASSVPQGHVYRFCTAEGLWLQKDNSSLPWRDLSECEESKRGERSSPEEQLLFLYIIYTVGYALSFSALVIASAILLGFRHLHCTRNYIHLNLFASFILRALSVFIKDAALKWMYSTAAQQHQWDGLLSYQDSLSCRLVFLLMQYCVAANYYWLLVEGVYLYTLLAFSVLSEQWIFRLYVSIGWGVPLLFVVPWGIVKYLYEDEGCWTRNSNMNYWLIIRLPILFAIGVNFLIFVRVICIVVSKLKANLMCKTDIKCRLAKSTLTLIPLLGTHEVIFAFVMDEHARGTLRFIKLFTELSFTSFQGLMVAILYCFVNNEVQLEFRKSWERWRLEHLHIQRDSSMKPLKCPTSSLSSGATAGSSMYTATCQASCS
#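 GLP-1R inverse agonism mode: basal reporter luminescence in engineered HEK293 cells measured after one day of compound exposure at 37 deg C, with a 12 min room-temperature detection step.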
# HEK293 tox: qHTS of GLP-1 Receptor Inverse Agonists: Cytotox Screen | HEK293 cAMP-luciferase reporter cells, luminescence, 24 h | Potency, µM (highest dose often 38.3 µM), usual class: inhibitors | 0.13% of 410,000 active;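 also: loss of luciferase light is scored as toxicity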
#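 Here, cytotoxicity is scored as loss of luminescence. The MLSMR collection was tested on cells seeded in medium containing 10% Nu serum, with a 24 hr compound exposure preceded by 12 hours of culture.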
# DRD3 agonist: qHTS of D3 Dopamine Receptor Agonist: qHTS. D3R DiscoveRx beta-arrestin cells, luminescence, 90 min. max activation, %. 0.58% of 410,000 active. AID 652048, 2013; in the data active = max activation above about 30%
#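 Agonist mode: compounds and dopamine controls were applied to plated cells for 90 min at 37 degrees C after an overnight attachment at 1500 cells/well. Luminescent read-out followed 30 - 60 minutes at room temperature with DiscoveRx detection reagent.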
# ClpP mod: qHTS Assay for Activators of ClpP | 1.9% of 340,000 active | AID 651965, 2013 | Potency, µM (top dose mostly 57.5 µM) | purified B. subtilis ClpP, FRET peptide cleavage, 20 min | ATP-dependent Clp protease proteolytic subunit (Bacillus subtilis (strain 168)), P80244; active = well fitted falling curve with a large enough effect; inconclusive = small, poorly fitted or top-dose-only effect; inactive = no such curve, though single readings can be large or run the other way; also: the source files actives as falling curves though it sought activators and does not explain the sign; nearly all actives have a fitted effect of over 65% in size
#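 ClpP 10 microg/mL final, pH 8 Tris/KCl buffer with BSA, glycerol, Tween-20; compound pinned in; FRET-FV substrate; RT 20 min; Ex320/Em430; ΔFRET vs ADEP 5.8 microM, DMSO, no enzyme.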
# D3 antag: qHTS of D3 Dopamine Receptor Antagonist: qHTS | 2.5% of 360,000 active | AID 652054, 2013 | D(3) dopamine receptor (Homo sapiens), P35462 | max response, negative = inhibition, % | D3R cells, DiscoveRx beta-arrestin luminescence, antagonist mode; hits give low values; in the data active = max response below about -50%; inconclusive = no clear call, values can overlap the other calls
#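 Cells plated overnight at 1500 cells/well, then exposed to library compounds with dopamine controls for 90 minutes at 37 degrees C. DiscoveRx reagent added for 30–60 minutes at room temperature; luminescence read, quantitative HTS format.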
# GLP1R ag: qHTS of GLP-1 Receptor Agonists; HEK293 GLP-1R CRE-luciferase, luminescence, 4-6 h; cells express a hypersensitive GLP-1R form; Potency, µM (series often up to 45.6 µM), actives largely listed as activators; 0.007% of 380,000 active; AID 624172, 2012
# ClpP validation: qHTS Assay for Activators of ClpP: Hit Validation of Inhibitors | purified B. subtilis ClpP, FRET-FV substrate cleavage, 20 min | shares compounds with ClpP mod | 40% of 470 active | Potency, µM (titrated, usually from 57.5 µM), usual class: inhibitors | AID 743245, 2014; also: nearly all actives have a fitted effect of over 70% in size
# A number is an active result; - = inactive; ? = inconclusive; . = no result shown; ! = not confirmed by another sample. Hits are enriched below; roughly 5.7% of the tested compounds scored in any of these assays. Unless noted, calls follow the shape of the dose curve; as a rule, active = well fitted curve in the direction sought with a large enough effect; inconclusive = small, poorly fitted or top-dose-only effect, or another doubt; inactive = no such curve, though single readings can be large; an effect the other way counts as inactive or inconclusive.
SMILES,GLP1R inv ag,HEK293 tox,DRD3 agonist,ClpP mod,D3 antag,GLP1R ag,ClpP validation
CCCCCn1cc2c(c1-c1ccc(Cl)cc1)c(=O)n(C)c(=O)n2C,-,-,-,10µM,.,.,?
Cc1ccccc1Nc1c(-c2c[nH]c3ccccc23)nc2ccc(Cl)cn12,-,-,-,5µM,.,.,-
CCCOc1ccc(C2c3c(oc4ccccc4c3=O)C(=O)N2c2nnc(C(C)C)s2)cc1 (stereo unspecified),-,-,-,-,.,.,.
Cc1cc(F)ccc1S(=O)(=O)Nc1ccccc1C(=O)NCc1ccccn1,?,-,-,.,-,-,.
N#Cc1c(C(F)(F)F)cc(-c2ccccc2)[nH]c1=O,-,-,-,?,-,-,.
CCOC(=O)[C@@H](C)N(C(=O)OC(C)(C)C)S(=O)(=O)N(Cc1ccccc1)[C@@H](C(=O)OC)C(C)C,.,.,.,-,.,.,.
O=c1cc(-c2ccco2)oc2ccc(Cl)cc12,-,-,-,2.82µM,-,-,?
Cc1cccc(C)c1NC(=O)C(c1cccc2ccccc12)n1c(=O)c(-c2cc3ccccc3[nH]2)nc2ccccc21 (stereo unspecified),?,-,-,-,-,.,-
O=C(COc1ccc(Cl)cc1)N(Cc1ccccc1)c1ccccn1,?,-,-,-,-,-,.
CC(NC(=O)Nc1ccccc1C(F)(F)F)c1c(-n2cccc2)sc2c1CCCC2 (stereo unspecified),?,-,-,-,.,.,.
COc1ccc(-c2nc(NC(=O)c3ccc(OCC(=O)Nc4ccc(F)cc4)c(OC)c3)sc2C)cc1,?,?,-,-,-,-,19µM
Cc1cccc(NS(=O)(=O)c2ccc(Cl)c(C(=O)Nc3ccccc3C)c2)c1,?,-,-,-,.,.,.
COc1cc2[nH]c(=O)n(CCCC(=O)NCc3ccccc3Cl)c(=O)c2cc1OC,-,-,-,?,.,-,.
COc1ccc2c(c1)c1ncn(CCc3ccccc3)c(=O)c1n2C,-,-,-,4.5µM,-,-,12µM
O=C1CC(O)(C(F)(F)F)Oc2c1ccc1ccccc21 (stereo unspecified),-,-,-,-,-,-,.
CCOc1ccc(NC(=O)c2cc3c(-c4ccccc4F)nn(C)c3s2)cc1,-,-,-,-,.,.,?
CC(=O)Nc1ccc(S(=O)(=O)Nc2nc3ccccc3nc2Nc2ccc3ccccc3c2)cc1,-,-,-,3.5µM,-,-,?
COC(=O)c1ccccc1NC(=O)Cn1c(=O)n(-c2cccc(OC)c2)c(=O)c2c(C)c(C(=O)N(C)C)sc21,-,-,-,-,.,.,.
Cn1nc(C(=O)NCc2cccc(Cl)c2)c2c1-c1ccccc1SC2,?,-,-,-,.,.,.
N/C(=N\OC(=O)c1cc([N+](=O)[O-])ccc1Cl)c1ccccn1,-,-,-,-,-,-,.
COc1ccc(-n2c(-c3cccc(OC)c3)nc(=S)c3c2CCCC3)cc1,-,-,-,-,-,-,-
Cc1cccc(OCC(=O)Nc2ccc(S(=O)(=O)N(Cc3ccccc3)c3ccccc3)cc2)c1,-,-,-,-,.,.,.
Cc1cc2n(n1)C(c1cn(-c3ccccc3)nc1C)Nc1c(C)cccc1-2 (stereo unspecified),-,-,-,8.9µM,-,-,27µM
CCOc1ccc2nc(-c3ccccc3)[nH]c2c1,?,?,-,7.1µM,-,-,6.9µM
CCOc1ccc(Cl)cc1-c1cc(C(=O)Nc2ccc(Br)cc2)[nH]n1,?,-,-,?,-,-,.
SMILES,GLP1R inv ag,HEK293 tox,DRD3 agonist,ClpP mod,D3 antag,GLP1R ag,ClpP validation
CCc1ccc(NC(=O)CN2C(=O)C3CCCN3c3ccc(S(=O)(=O)N(CC)CC)cc32)cc1 (stereo unspecified),-,-,-,-,.,.,.
COc1ccc(NC(=O)CN2C(=O)C(C)(C)c3cc(S(=O)(=O)N4CCCCC4)ccc32)cc1Cl,?,-,-,-,.,.,.
CC(=O)Nc1ccc(S(=O)(=O)N2CC3(C)CC2CC(C)(C)C3)cc1 (stereo unspecified),?,-,-,.,-,-,.
Cc1ccc(CC2(c3ccccc3)NC(=O)NC2=O)cc1 (stereo unspecified),?,-,-,.,-,-,.
Cc1ccc(Cl)cc1NC(=O)CCCn1c(=O)c2cccn2c2ccccc21,-,-,-,-,.,.,.
Fc1cc(F)c2nc(Nc3nc4cc5c(cc4s3)OCO5)sc2c1,?,-,-,8.9µM,-,-,?
CN1CCN(C2Cc3ccccc3Sc3ccc(Cl)cc32)CC1 (stereo unspecified),?,-,-,-,-,-,.
CC(C)CCNC(=O)COc1ccc2c(c1)C(=O)CC(C)(C)O2,-,-,-,28.2µM,-,-,15.3µM
CCN(CC)c1ccc(NC(=O)CCCN2C(=O)C(c3ccccc3)Oc3cccnc32)c(C)c1 (stereo unspecified),-,-,-,-,.,-,.
COc1cccc(-c2nc(SCC(=O)NCC3CCCO3)c(-c3ccc(F)cc3)[nH]2)c1 (stereo unspecified),-,-,-,-,.,.,.
